According to PubChem BioAssay (Tox21):
Values joined by “and” are separate entries in the source; they are usually repeats but may differ in a detail not shown here. Equal values may be shown once. Results filed as inconclusive are left out. Where a call stands in place of a potency, no number is given. A structure can be active in one record and inactive in another. Active and inactive are the calls of the source. Calls follow the shape of the full dose curve.

How the values were obtained:
[1] = biological target: Acetylcholinesterase (Homo sapiens) (UniProt P22303); assay: Acetylcholinesterase (AChE) small molecule antagonists: colormetric cell-based qHTS assay (AID 1347395); also: nearly all actives have a fitted effect of over 30% in size; also: potency is read from the fitted curve at half-maximal effect
Chain of Acetylcholinesterase (Homo sapiens) (P22303 whole entry, looked up): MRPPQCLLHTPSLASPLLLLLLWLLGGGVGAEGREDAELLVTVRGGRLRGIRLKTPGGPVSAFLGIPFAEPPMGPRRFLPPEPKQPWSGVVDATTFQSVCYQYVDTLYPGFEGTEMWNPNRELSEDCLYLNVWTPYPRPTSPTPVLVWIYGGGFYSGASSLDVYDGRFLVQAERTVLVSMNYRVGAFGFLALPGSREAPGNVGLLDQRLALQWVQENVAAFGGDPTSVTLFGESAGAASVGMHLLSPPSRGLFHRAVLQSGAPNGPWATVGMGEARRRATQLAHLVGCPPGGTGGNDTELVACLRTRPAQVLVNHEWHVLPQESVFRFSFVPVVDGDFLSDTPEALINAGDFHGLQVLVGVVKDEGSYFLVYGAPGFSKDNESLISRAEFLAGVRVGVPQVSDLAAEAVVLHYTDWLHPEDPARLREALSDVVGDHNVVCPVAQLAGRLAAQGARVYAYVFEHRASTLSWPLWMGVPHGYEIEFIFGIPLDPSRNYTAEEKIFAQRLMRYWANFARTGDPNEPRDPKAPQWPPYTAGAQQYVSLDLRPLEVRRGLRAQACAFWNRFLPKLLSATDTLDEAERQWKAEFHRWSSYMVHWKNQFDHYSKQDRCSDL
Outline: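 Colorimetric read-out: DTNB detects thiocholine released when cellular AChE in SH-SY5Y cells hydrolyses acetylthiocholine. Cells attached overnight, received compound for 30 min at 37 C, then substrate mix for 90 min at 37 C.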

[2] = biological target: Acetylcholinesterase (Homo sapiens) (UniProt P22303); assay: Acetylcholinesterase (AChE) small molecule antagonists: enzyme-based qHTS assay (AID 1347397); settings: Potency: AChE enzyme activity inhibition; outcome: AChE enzyme activity inhibition; also: nearly all actives have a fitted effect of over 55% in size; also: potency is read from the fitted curve at half-maximal effect
Outline: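 First, recombinant human AChE (50 mU/mL as dispensed) received test compound or DMSO. Second, plates stood 30 min at room temperature. Third, DTNB and acetylthiocholine were added, followed by 10 min at room temperature and colorimetric detection.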

[3] = biological target: Acetylcholinesterase (Homo sapiens) (UniProt P22303); assay: Acetylcholinesterase (AChE) small molecule antagonists: fluorescence cell-based qHTS assay (AID 1347398); settings: Potency: AChE activity; outcome: AChE activity; also: nearly all actives have a fitted effect of over 50% in size; also: potency is read from the fitted curve at half-maximal effect
Outline: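 Homogeneous quantitative HTS format. SH-SY5Y cells seeded at 2,000 per well settle overnight at 37 C. Compound pretreatment runs 30 min (37 C, 5% CO2); substrate/probe mix then reacts 40 min at RT before reading 490/520 nm.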

[4] = biological target: Acetylcholinesterase (Homo sapiens) (UniProt P22303); assay: Acetylcholinesterase (AChE) small molecule antagonists: enzyme-based qHTS assay with human liver microsomes (AID 1347399); settings: Potency: qHTS inhibition; outcome: qHTS inhibition; also: nearly all actives have a fitted effect of over 60% in size
Outline: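 Recombinant human AChE (50 mU/mL in the enzyme mix) and human liver microsomes (0.25 mg/mL final) were preincubated with compound and NADPH (0.25 mg/mL final) for 30 min at 37 C. Acetylthiocholine/DTNB was then added; thiocholine was read colorimetrically after 10 min at room temperature.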

Row | Structure (SMILES) | Potency [1] | Potency [2] | Potency [3] | Potency [4] | activity, negative = inhibition [1] | activity change, negative = inhibition [2] | activity change, negative = inhibition [3] | activity change, negative = inhibition [4]
1 | CC[C@]12CCCN3CCc4c(n(c5ccccc45)C(=O)C1)[C@@H]32 | inactive | inactive | inactive | inactive |  |  |  | 
2 | CCN(O)CC | inactive | inactive | inactive | inactive |  |  |  | 
3 | COc1c2ccoc2cc2oc(=O)ccc12 | inactive | inactive | inactive | inactive |  |  |  | 
4 | NC(=O)/N=N/C(N)=O | 63.5 µM (active) | 71.2 µM (active) | 7.12 µM (active) and 31.7 µM (active) | inactive |  |  |  | 
5 | CC(=O)O[Si](C)(OC(C)=O)OC(C)=O | inactive | inactive | inactive | inactive |  |  |  | 
6 | O=C(O)c1ccccc1Nc1cc(Cl)ccc1C(=O)O |  |  |  |  | 1.23% [at 23.6 µM] (inactive) | 2.19% [at 23.6 µM] (inactive) | 2.35% [at 23.8 µM] (inactive) | 0.168% [at 23.6 µM] (inactive)
7 | CC(C)(C)S | inactive | inactive | inactive | inactive |  |  |  | 
8 | CC(C)CCCCCOC(=O)CS | inactive | inactive | inactive | inactive |  |  |  | 
9 | CCC(=O)OCCC(C)CCC=C(C)C (stereo not given) | inactive | inactive | inactive | inactive |  |  |  | 
10 | CC1=C(/C=C/C(C)=C/C=C/C(C)=C/C(=O)Nc2ccc(O)cc2)C(C)(C)CCC1 | inactive | inactive | 13.8 µM (active) | inactive |  |  |  | 
11 | CC[C@@]1(O)C(=O)OCc2c1cc1n(c2=O)Cc2cc3c(CN(C)C)c(O)ccc3nc2-1 | inactive | inactive | inactive | inactive |  |  |  | 
12 | Oc1ccc2c(c1)-c1ccccc1C2 | inactive | inactive | inactive | inactive |  |  |  | 
13 | CN1CCC(=C2c3ccccc3CCc3cccnc32)CC1 | inactive | inactive | inactive | inactive |  |  |  | 
14 | CCC(CC)(CC(=O)Nc1cccc(/C=C/c2nc(C3CCC3)cs2)c1)C(=O)O | inactive | inactive | inactive | inactive |  |  |  | 
15 | COc1ccc(S(=O)(=O)Nc2nnc(CC(C)C)s2)cc1 | inactive | inactive | inactive | inactive |  |  |  | 
16 | CCCCOC(=O)c1ccccc1C(=O)OCC(CC)CCCC (stereo not given) | inactive | inactive | inactive | inactive |  |  |  | 
17 | O=S(=O)(O)CC(O)CCl (stereo not given) | inactive | inactive | inactive | inactive |  |  |  | 
18 | C/C(C=O)=C\c1ccccc1 | inactive | inactive | inactive | inactive |  |  |  | 
19 | O=C=Nc1ccc(Cl)c(Cl)c1 | inactive | inactive | inactive | inactive |  |  |  | 
20 | C=C(C)C(=O)OCCC(C)OC(=O)C(=C)C (stereo not given) | inactive | inactive | inactive | inactive |  |  |  | 

Row | Structure (SMILES) | Potency [1] | Potency [2] | Potency [3] | Potency [4] | activity, negative = inhibition [1] | activity change, negative = inhibition [2] | activity change, negative = inhibition [3] | activity change, negative = inhibition [4]
21 | CC1(C)O[C@H]2CC(=O)OC[C@]23[C@H]2CC[C@@]4(C)[C@H](c5ccoc5)OC(=O)[C@H]5O[C@]54[C@]2(C)C(=O)C[C@@H]13 | inactive | inactive | inactive | inactive |  |  |  | 
22 | Oc1ccc(Cc2ccccc2O)cc1 | inactive | inactive | inactive | inactive |  |  |  | 
23 | C[C@H]1[C@H](NC(=O)/C(=N/OC(C)(C)C(=O)O)c2csc(N)n2)C(=O)N1S(=O)(=O)O (stereo in doubt) | inactive | inactive | inactive | inactive |  |  |  | 
24 | CCc1nccnc1CC |  |  |  |  | 2.95% [at 23.6 µM] (inactive) | -0.515% [at 23.6 µM] (inactive) | 3.3% [at 23.8 µM] (inactive) | 0.443% [at 23.6 µM] (inactive)
25 | O=S(=O)(O)CCCN1CCOCC1 | inactive | inactive | inactive | inactive |  |  |  | 
26 | CCOC(=O)c1ccc(O)cc1 | inactive | inactive | inactive | inactive |  |  |  | 
27 | Clc1ccc2c(Cl)ccnc2c1 | inactive | inactive | inactive | inactive |  |  |  | 
28 | Nc1ccc(S(=O)(=O)NC(=O)c2ccccc2)cc1 | inactive | inactive | inactive | inactive |  |  |  | 
29 | CC(C)(C)c1cccc(O)c1 | inactive | inactive | inactive | inactive |  |  |  | 
30 | C[C@@H]1O[C@@H](O[C@@H]2[C@@H](O)[C@H](OCCc3ccc(O)c(O)c3)O[C@H](CO[C@@H]3O[C@H](CO)[C@@H](O)[C@H](O)[C@H]3O)[C@H]2OC(=O)/C=C/c2ccc(O)c(O)c2)[C@H](O)[C@H](O)[C@H]1O | inactive | inactive | inactive | inactive |  |  |  | 
31 | C/C(=N\O)c1ccc(OCC(=O)N2CCCCC2)cc1 | inactive | inactive | inactive | inactive |  |  |  | 
32 | COc1ccc(-c2coc3cc(O)cc(O)c3c2=O)cc1 | inactive | inactive | inactive | inactive |  |  |  | 
33 | On1nnc2ccccc21 | inactive | inactive | inactive | inactive |  |  |  | 
34 | COc1ccccc1C=O | inactive | inactive | inactive | inactive |  |  |  | 
35 | Cc1cc(C)nc(NS(=O)(=O)c2ccc(N)cc2)n1 | inactive | inactive | inactive | inactive |  |  |  | 
36 | CCCCCCOC(=O)CCCCCCCC(=O)OCCCCCC | inactive | inactive | inactive | inactive |  |  |  | 
37 | c1ccc(Cc2ccccc2)cc1 | inactive | inactive | inactive | inactive |  |  |  | 
38 | CCCOc1ccc2nc(NC(=O)OC)[nH]c2c1 | inactive | inactive | inactive | inactive |  |  |  | 
39 | CCCCCCCCCCCCCCCCI |  |  |  |  | 1.24% [at 23.6 µM] (inactive) | 1.36% [at 23.6 µM] (inactive) | 3.93% [at 23.8 µM] (inactive) | 0.294% [at 23.6 µM] (inactive)
40 | CCC[C@H](N[C@@H](C)C(=O)N1[C@H](C(=O)O)C[C@@H]2CCCC[C@@H]21)C(=O)OCC | inactive | inactive | inactive | inactive |  |  |  | 

Row | Structure (SMILES) | Potency [1] | Potency [2] | Potency [3] | Potency [4] | activity, negative = inhibition [1] | activity change, negative = inhibition [2] | activity change, negative = inhibition [3] | activity change, negative = inhibition [4]
41 | FC(F)(F)c1cccc(Cl)c1 | inactive | inactive | inactive | inactive |  |  |  | 
42 | CC(Oc1cc(Cl)ccc1Cl)C(=O)O (stereo not given) | inactive | inactive | inactive | inactive |  |  |  | 
43 | NCCN1CCNCC1 | inactive | inactive | inactive | inactive |  |  |  | 
44 | C=CC(=O)OCCC(=O)O | 82.3 µM (active) and inactive | inactive | inactive | inactive |  |  |  | 
45 | CC1(C)[C@H]2CC[C@]1(C)[C@H](O)C2 | inactive | inactive | inactive | inactive |  |  |  | 
46 | CCOC(=O)OCC | inactive | inactive | inactive | inactive |  |  |  | 
47 | CCCCCCCCCCCCN1CCCC1=O | inactive | inactive | inactive | inactive |  |  |  | 
48 | OC1CCCCC1 | inactive | inactive | inactive | inactive |  |  |  | 
49 | CC(C)Cc1nccs1 | inactive | inactive | inactive | inactive |  |  |  | 
50 | C=C(C)[C@@H]1CCC2=CC(=O)C[C@@H](C)[C@]2(C)C1 | inactive | inactive | inactive | inactive |  |  |  | 
51 | CSCCC=O | inactive | inactive | inactive | inactive |  |  |  | 
52 | O=C(c1ccc2c(c1)C(=O)OC2=O)c1ccc2c(c1)C(=O)OC2=O | inactive | inactive | inactive | inactive |  |  |  | 
53 | CCCCNC(=O)NS(=O)(=O)c1ccc(N)cc1 | inactive | inactive | inactive | inactive |  |  |  | 
54 | O=C(O)c1ccc(-n2nc(-c3ccccc3O)nc2-c2ccccc2O)cc1 | inactive | inactive | inactive | inactive |  |  |  | 
55 | Cc1cccc(C(=O)O)c1O | inactive | inactive | inactive | inactive |  |  |  | 
56 | O=c1cc(O)c(Cl)c[nH]1 | inactive | inactive | inactive | inactive |  |  |  | 
57 | c1ccc2sc(SSN3CCOCC3)nc2c1 | inactive | inactive | inactive | inactive |  |  |  | 
58 | c1ccc2c(c1)ccc1cc3c(ccc4ccccc43)cc12 | inactive | inactive | inactive | inactive |  |  |  | 
59 | CO[Si](OC)(OC)c1ccccc1 | inactive | inactive | inactive | inactive |  |  |  | 
60 | C[C@]12CC[C@@H]3c4ccc(O)cc4C[C@@H](CCCCCCCCCS(=O)CCCC(F)(F)C(F)(F)F)[C@H]3[C@@H]1CC[C@@H]2O (stereo not given in full) | inactive | inactive | inactive | inactive |  |  |  | 
